In the library only some 9.4% were active in any assay of this set; here they are far more common.
IMPase inh: membrane-permeable compound that blocks inositol monophosphatase | P97697 | CHO-M1 cells, IP1 accumulation, HTRF TR-FRET ratio | inhibition (IP1 accumulation), % at 46.1 µM | 120,000 tested, under 10 active | AID 901; active means well fitted curve in the direction sought with a large enough effect in the signal ratio, not every such curve was filed as active; inconclusive means small, poorly fitted or top-dose-only effect, or a change in a side signal; inactive means no such curve, though single readings can be large or run the other way; the % refers to the signal ratio;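 further: cells stimulated with carbachol in lithium chloride buffer; plate controls were DMSO basal wells for no effect and reference inhibitor wells for full effect; higher means more IMPase inhibition seen as more IP1 and lower FRET ratio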
Target sequence (P97697 whole entry, looked up): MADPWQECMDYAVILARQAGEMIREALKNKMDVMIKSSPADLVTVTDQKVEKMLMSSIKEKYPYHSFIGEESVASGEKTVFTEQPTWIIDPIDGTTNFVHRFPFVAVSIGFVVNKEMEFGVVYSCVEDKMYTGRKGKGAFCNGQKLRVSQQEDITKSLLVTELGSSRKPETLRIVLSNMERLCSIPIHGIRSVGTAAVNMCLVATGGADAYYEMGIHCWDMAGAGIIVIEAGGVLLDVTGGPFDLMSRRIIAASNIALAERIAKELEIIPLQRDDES
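In this qHTS, compounds (final up to 46 uM) act on CHO-M1 cells that are then activated through the M1 receptor with carbachol, in pH 7.4 buffer containing 50 mM LiCl, for 30 min. IP1 accumulation is quantified by the IP-One immunoassay.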
HTT cytoprotect: Huntington cell model cytoprotection by ATP luminescence; PC12 HTT-Q103 induced, cytoprotection, ATP luminescence, 40 h; Potency, µM (series often up to 56.4 µM), without a hit: cytoprotection (ATP increase), most hits filed as activators; hit rate 0.14% among 230,000; further: potency means the concentration at half of the fitted maximal effect; % of control where 0% means no effect; nearly all actives have a fitted effect of over 45% in size
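Compounds added alongside 100 nM tebufenozide, which induces toxic Q103 huntingtin exon 1-GFP in stable PC12 cells; surviving cells quantified by luminescent ATP measurement. Medium: phenol red-free DMEM, 5% equine and 5% calf serum.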
ALDH1A1 block: inhibitors of human aldehyde dehydrogenase 1A1; P00352; Purified ALDH1A1, NADH fluorescence, propionaldehyde substrate; Potency, µM (highest dose often 75.3 µM), for inactives: top-dose activity, negative = inhibition, actives largely listed as inhibitors; hit rate 7.3% among 220,000; AID 1030; active means well fitted inhibition curve with a large enough effect, not every such curve was filed as active; inconclusive means small, poorly fitted or top-dose-only effect, or another doubt; inactive means no such curve, though single readings can be large or run the other way;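 further: potency means the concentration at half of the fitted maximal effect; plate controls were no enzyme wells and a reference inhibitor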
HTT aggregate: mutant huntingtin aggregation inhibition; PC12 HttQ103-GFP aggregates, Acumen cytometry, 40 h; Potency, µM (doses to about 46.1 µM), for the others: at the highest dose activity change, negative = inhibition, hits mostly inhibitors; hit rate 1.1% among 220,000; further: potency means the concentration at half of the fitted maximal effect; on the % scale 0 is the no-effect control and ±100 the full control effect; nearly all actives have a fitted effect of over 60% in size
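Inducible Q103 Huntingtin exon 1–GFP PC12 line, 1500 cells/well in phenol red free DMEM with 5% equine and 5% calf serum. Tebufenozide 100 nM induced expression; compounds titrated; aggregates quantified by cytometry.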
IMPase Li inh: cell-permeable IMPase inhibitors with lithium potentiation; Potency, µM (series often up to 59.4 µM), inactives show at the top dose activity, negative = IMPase inhibition, hits mostly inhibitors; CHO-M1 cells, IP1 TR-FRET (IP-One), carbachol + lithium; hit rate 0.35% among 210,000;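 further: IP1 builds up when IMPase is blocked and the TR-FRET signal falls; potency means the concentration at half of the fitted maximal effect; plate controls were basal vehicle for no effect and high inhibitor control for full effect; nearly all actives have a fitted effect of over 50% in size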
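Steps: plate 2000 CHO-M1 cells per well and culture 16–30 h; add compound and lithium; incubate 30 min, 37C; add d2-IP1 tracer and Eu cryptate anti-IP1 antibody in lysis buffer; read after 10 min at room temperature.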
HPGD block: blocks human HPGD enzyme activity; hit rate 4.3% among 150,000; Potency, µM, without a hit: top-dose activity change, negative = inhibition, usual class: inhibitors; AID 894; P15428; purified HPGD, NADH fluorescence kinetic, PGE2 substrate; active means well fitted inhibition curve with a large enough effect, not every such curve was filed as active; inconclusive means small, poorly fitted or top-dose-only effect, or another doubt; inactive means no such curve, though single readings can be large or run the other way; further: potency means the concentration at half of the fitted maximal effect; on the % scale 0 is the no-effect control and ±100 the full control effect
Target sequence (P15428 whole entry, looked up): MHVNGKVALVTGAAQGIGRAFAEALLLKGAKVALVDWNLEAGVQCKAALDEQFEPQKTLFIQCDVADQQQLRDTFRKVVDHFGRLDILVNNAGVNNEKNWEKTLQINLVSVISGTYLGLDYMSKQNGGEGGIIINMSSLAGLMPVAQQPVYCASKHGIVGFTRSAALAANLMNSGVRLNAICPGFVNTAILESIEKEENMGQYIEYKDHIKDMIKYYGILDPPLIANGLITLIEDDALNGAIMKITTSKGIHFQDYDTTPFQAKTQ
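NADH formation kinetics: reaction with 30 uM PGE2 and 1 mM NAD+ (final), 20 nM enzyme, Tris-HCl pH 8 with Tween 20, after 15 min compound preincubation at room temperature. Fluorescence change, last versus first of five reads.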
The depositor's hits bear a star; ! = a repeat was not active; [ ] = another dose, or the depositor's remark. Unless noted, the call rests on the fitted dose curve; in most records, active means well fitted curve in the direction sought with a large enough effect; inconclusive means small, poorly fitted or top-dose-only effect, or another doubt; inactive means no such curve, though single readings can be large; an effect the other way counts as inactive or inconclusive.

How did Cc1cccc(C(=O)N2CCNC(=O)C2CC(=O)Nc2ccc(F)cc2)c1 (centres undefined) do in these assays?
IMPase inh: 1.0

What do the screens show for `O=C(c1ccco1)n1nc(-c2ccccc2)nc1NCc1ccc(F)cc1`?
IMPase inh: -9.5

Results for CCN(CC)C1=CC2=CC(=C(C#N)C#N)CCC2CC1 (centres undefined) ?
HTT cytoprotect: -22.8%[10 µM]; ALDH1A1 block: 2.24µM*; HTT aggregate: 0.1µM*; IMPase Li inh: 17.9%; HPGD block: -17.6%

What do the screens show for `CN1Cc2c(N3CCOCC3)nc(SCCC#N)c(C#N)c2CC1(C)C`?
HTT cytoprotect: -15.9%[10 µM]; HTT aggregate: -4.3%[9.22 µM]

How did CC(C)C[C@@H](C=O)NC(=O)[C@H](CC(C)C)NC(=O)[C@H](CC(C)C)NC(=O)OCc1ccccc1 do in these assays?
HTT cytoprotect: 20.6%; ALDH1A1 block: 14.1µM*; IMPase Li inh: 7.2%

How did N=C1C(c2nc3ccccc3s2)=C(O)CN1Cc1ccco1 do in these assays?
IMPase inh: 10.3; HTT cytoprotect: -23.4%; ALDH1A1 block: 22.4µM*; HTT aggregate: -0.5%; IMPase Li inh: 16.4%[38.3 µM]; HPGD block: inconclusive

Results for COc1ccc(N/N=C(\C#N)C(N)=O)cc1 ?
IMPase inh: 15.4; HTT cytoprotect: 0.2%[10 µM]; ALDH1A1 block: 1.7%; HTT aggregate: -12.1%; IMPase Li inh: 7.2%; HPGD block: -5.5%

Results for CCN(CC)C(=O)CSc1nc2c(sc(=S)n2-c2ccccc2)c(=O)n1Cc1ccco1 ?
IMPase inh: 12.5; HTT cytoprotect: -32.3%; ALDH1A1 block: 10µM*; HTT aggregate: 1.7%[9.22 µM]; IMPase Li inh: 10.2%[38.3 µM]; HPGD block: 31.6µM*

How did CN1C(=O)NC(c2ccccc2)(C(F)(F)F)S/C1=C(/C#N)c1nnc(N2CCOCC2)n1-c1ccccc1 (centres undefined) do in these assays?
IMPase inh: 0.6; HTT cytoprotect: 15.6%[1.9 µM]; ALDH1A1 block: -6.5%; HTT aggregate: inconclusive; IMPase Li inh: 1.8%; HPGD block: -0.5%

How did CCN1C(C)=C(C(=O)OC)C(c2ccccc2)N2C(=O)[C@](O)(C(=O)OC)C(c3ccccc3)C(C(=O)c3ccccc3)=C12 (some centres undefined) do in these assays?
HTT cytoprotect: inconclusive; ALDH1A1 block: 3.5%[13.5 µM]

Results for N#C/C(=C\N1CCNC1=S)C(=O)c1ccc2ccccc2c1 ?
HTT cytoprotect: 9.0%[10 µM]; ALDH1A1 block: inconclusive; IMPase Li inh: -0.1%; HPGD block: -12.7%

How did COc1cccc(CNC(=O)c2cc3c(C)nc4ccccc4c3o2)c1 do in these assays?
IMPase inh: 6.3; HTT cytoprotect: -66.5%; ALDH1A1 block: 5.6%; HTT aggregate: 10µM*; IMPase Li inh: 10.9%[38.3 µM]; HPGD block: -10.0%

What do the screens show for `CC(C)OC(=O)NCCOC(=O)Nc1cccc(Cl)c1`?
IMPase inh: 3.7; HTT cytoprotect: 21.7%[10 µM]; ALDH1A1 block: -0.1%; HTT aggregate: 11.2µM*; IMPase Li inh: 12.6%[38.3 µM]; HPGD block: -4.8%

Results for CCNc1ncc2nc(CCc3ccccc3)c(=O)n(-c3ccccc3)c2n1 ?
HTT cytoprotect: -22.6%; ALDH1A1 block: inconclusive; IMPase Li inh: -4.5%; HPGD block: inconclusive

What do the screens show for `CCOc1ccc(C(=O)NC(=S)NC2CCCC2)cc1[N+](=O)[O-]`?
HTT cytoprotect: -11.9%[10 µM]; ALDH1A1 block: 12.6µM*; HTT aggregate: 6.9%; IMPase Li inh: 3.0%; HPGD block: -11.3%

Results for O=C(NC(=S)Nc1ccc(Cc2ccncc2)cc1)c1ccccc1 ?
HTT cytoprotect: -17.2%[10 µM]; ALDH1A1 block: 17.8µM*; HTT aggregate: 12.9%; IMPase Li inh: 1.4%; HPGD block: inconclusive

What do the screens show for `Cc1c(N=Cc2ccc[nH]2)c(=O)n(-c2ccccc2)n1C`?
IMPase inh: 11.8; HTT cytoprotect: -1.6%; ALDH1A1 block: 12.6µM*; HTT aggregate: -7.1%; IMPase Li inh: 6.1%[38.3 µM]; HPGD block: inconclusive

Results for COc1cccc(/C=N/NC(=O)C[n+]2ccccc2)c1O ?
HTT cytoprotect: 10.2%[10 µM]; ALDH1A1 block: 1.7%; HTT aggregate: 10.9%; IMPase Li inh: 14.2%; HPGD block: -0.4%

Results for COc1ccc(C(=O)N/C(=C\c2ccco2)C(=O)NCCCn2ccnc2)cc1 ?
IMPase inh: 4.4; HTT cytoprotect: 25.0%[10 µM]; ALDH1A1 block: -8.6%; HTT aggregate: 16.6%; IMPase Li inh: -0.3%; HPGD block: -15.4%

How did CCC(C)c1ccc(NC(=O)c2cccnc2)cc1 (centres undefined) do in these assays?
IMPase inh: 7.1; HTT cytoprotect: -25.8%[10 µM]; ALDH1A1 block: inconclusive; HTT aggregate: -2.3%; IMPase Li inh: 25.5%[38.3 µM]; HPGD block: -10.7%

How did COc1cccc(-c2nnc(SC(C(=O)c3c[nH]c4ccccc34)c3ccccc3)n2C)c1 (centres undefined) do in these assays?
ALDH1A1 block: 15.8%; HTT aggregate: inconclusive; IMPase Li inh: 4.3%; HPGD block: -14.0%

How did COc1ccccc1-c1nnc(SC(C(=O)c2c[nH]c3ccccc23)c2ccccc2)n1C (centres undefined) do in these assays?
IMPase inh: -2.7; HTT cytoprotect: 4.47µM*; ALDH1A1 block: 7.5%; HTT aggregate: 2.82µM*

What do the screens show for `C=CCSc1nnc2c(n1)[nH]c1c(C)cccc12`?
IMPase inh: 9.4; HTT cytoprotect: -26.4%; ALDH1A1 block: inconclusive; HTT aggregate: -32.1%; IMPase Li inh: 1.3%[38.3 µM]; HPGD block: 15.8µM*

What do the screens show for `Cc1ccc(O)c(-c2cc(-c3cccc(F)c3)n[nH]2)c1`?
IMPase inh: -1.4; HTT cytoprotect: -26.0%; ALDH1A1 block: -4.7%; HTT aggregate: 18.9%; IMPase Li inh: 23.7%[38.3 µM]; HPGD block: 15.8µM*

What do the screens show for `COc1ccc(C(=O)N2CCC3(CCN(Cc4nccs4)CC3)CC2)cc1`?
HTT cytoprotect: 0.3%; ALDH1A1 block: -2.0%; IMPase Li inh: 8.1%; HPGD block: -6.9%

What do the screens show for `C1CCC(C(CC2CCCCN2)C2CCCCC2)CC1` (centres undefined)?
HTT cytoprotect: -98.8%; ALDH1A1 block: -1.6%; HTT aggregate: 25.1µM*!; IMPase Li inh: 21.4%; HPGD block: -1.5%

Results for COc1ccc(NC(=O)c2ccco2)cc1NC(=O)c1cc(OC)c(OC)c(OC)c1 ?
IMPase inh: -1.6

Results for Cc1n[nH]c(=S)n1/N=C/c1ccc(OCc2ccc(Cl)cc2)cc1 ?
IMPase inh: 7.2; HTT cytoprotect: -18.0%; ALDH1A1 block: 0.4%; HTT aggregate: inconclusive; IMPase Li inh: 9.4%[38.3 µM]; HPGD block: 7.94µM*

What do the screens show for `Cc1ccc(NC(=O)c2cc(=O)c3ccccc3o2)cc1S(=O)(=O)N1CCOCC1`?
HTT cytoprotect: -0.7%[10 µM]; HTT aggregate: 0.7%[9.22 µM]

Source: PubChem BioAssay
